Compound activity as filed in PubChem BioAssay.
The sample as a whole holds a higher share of hits than the screen did.
Marburg entry inh: Marburg virus entry inhibition. Marburg virus pseudotyped entry inhibition, cell reporter. Potency, µM (highest dose often 37.8 µM), inactives show at the top dose activity change, negative = inhibition, usual class: inhibitors. 300,000 compounds, 1.8% hits; calls by dose curve; tested in HEK293 cells; further: potency means the concentration at half of the fitted maximal effect; on the % scale 0 is the no-effect control and ±100 the full control effect
CHX counter: affects cycloheximide protein synthesis inhibition readout, counter-screen; cell reporter, cycloheximide protein synthesis inhibition counterscreen; max response, %; 300,000 compounds, 12% hits; AID 2314; in the data active means max response mostly above about 13%, no sharp cut-off; inactive means mostly below about 14%; further: read at 38.3 µM for the half of the compounds with a filed dose; 0% is about no effect
AMA1 RON2 block: disrupts binding of P. falciparum AMA1 to RON2 | AlphaScreen AMA1-biotinylated RON2 peptide binding | Potency, µM (series often up to 58.2 µM), for inactives: at the highest dose activity change, negative = inhibition, hits mostly inhibitors | 360,000 compounds, 0.2% hits | AID 720542; active means well fitted inhibition curve with a large enough effect; inconclusive means small, poorly fitted or top-dose-only effect; inactive means no such curve, though single readings can be large or run the other way;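 further: potency means the concentration at half of the fitted maximal effect; 0% = vehicle wells and -100% = peptide control; nearly all actives have a fitted effect of over 45% in size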
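AMA1 (3D7) with his tag at 25 nM final met compounds first, then biotinylated RON2 peptide at 25 nM; detection used donor plus acceptor beads, 10 µg/mL apiece, read by AlphaScreen after 30 min at room temperature.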
Shiga toxin inh: Shiga toxin inhibition | Vero cells, Shiga toxin protein synthesis inhibition reporter | inhibition, % at 38.7 µM | 290,000 compounds, 9.2% hits | AID 2315; in the data active means inhibition mostly above about 28%, no sharp cut-off; inactive means mostly below about 43%; further: 0% is about no effect
Lassa entry inh: inhibitors of Lassa virus binding or cell entry | Lassa virus pseudotype entry inhibition, cell reporter | Potency, µM (doses to about 37.9 µM), for the others: at the highest dose activity change, negative = inhibition, most hits filed as inhibitors | 300,000 compounds, 1.2% hits | AID 540256; calls by dose curve; tested in HEK293 cells; further: potency means the concentration at half of the fitted maximal effect; on the % scale 0 is the no-effect control and ±100 the full control effect; nearly all actives have a fitted effect of over 50% in size
Numbers without * were called inactive; [ ] = remark or other dose.

`COc1ccc(C2CC(c3ccccc3)=NN2c2ccccc2)c(C(=O)O)c1OC` (stereo not given) gave Marburg entry inh -3%[46.1 µM], CHX counter 1, AMA1 RON2 block 0%, Shiga toxin inh -4 and Lassa entry inh 3%.
Screening CCCNC(=O)CCc1nnc2ccc(N3CCN(c4cccc(OC)c4)CC3)nn12 returned Lassa entry inh -23%[46.1 µM].
Screening CCCCC(=O)N/C(N)=N/c1nc2ccccc2o1 returned Marburg entry inh inconclusive, CHX counter 43*, AMA1 RON2 block 90%, Shiga toxin inh 36* and Lassa entry inh inconclusive.
`CC(=O)c1cnc2c(-c3ccc(Cl)cc3)cnn2c1C` gave Marburg entry inh inconclusive, CHX counter 14, AMA1 RON2 block -6%, Shiga toxin inh 40* and Lassa entry inh inconclusive.
`COc1ccc(CCC(=O)NC2CCCc3ccccc32)cc1OC` (stereo not given) gave Marburg entry inh 2%[46.1 µM], CHX counter 3, AMA1 RON2 block -12%, Shiga toxin inh -3 and Lassa entry inh 4%.
CCOC(=O)c1ccc(COC(=O)c2ccc3c(c2)-c2ccccc2C3=O)cc1 was read as Marburg entry inh 25%, CHX counter -3, AMA1 RON2 block -1%, Shiga toxin inh -11 and Lassa entry inh inconclusive.
CCOC(=O)c1csc(N/N=C2\CCCc3ccccc32)n1 was read as CHX counter 12*, AMA1 RON2 block 34% and Shiga toxin inh 33*.
CCc1ccc(/C=C/C(=O)c2ccc(N3CCOCC3)cc2)cc1 was read as Marburg entry inh -15%, CHX counter 15*, AMA1 RON2 block -1%, Shiga toxin inh active and Lassa entry inh -11%.
`CC(C)Oc1ccc(-c2cc(C(=O)NCCN3CCOCC3)c3ccccc3n2)cc1` gave Marburg entry inh -5%, CHX counter 30*, AMA1 RON2 block 4%, Shiga toxin inh 61 and Lassa entry inh -11%.
`O=C(NC1=C(Nc2ccc(F)cc2)C(=O)c2ccccc2C1=O)c1ccc(Cl)cc1` gave Marburg entry inh 14%, CHX counter 16*, AMA1 RON2 block -10%, Shiga toxin inh active and Lassa entry inh inconclusive.
Cc1ccc(N2CC(C(=O)Nc3cc(S(=O)(=O)N4CCCCC4)ccc3C)CC2=O)cc1 (stereo not given) was read as AMA1 RON2 block -2%.
Screening COc1ccc(N2CCN(C(=O)c3cn(C4CCCC4)c(=O)c4c3c3ccccc3n4C)CC2)cc1 returned Marburg entry inh 8.9µM*, CHX counter -6, AMA1 RON2 block 14µM*, Shiga toxin inh -24 and Lassa entry inh inconclusive.
Screening O=C(NCc1cccnc1)c1ccccc1NS(=O)(=O)c1ccc(Br)cc1 returned AMA1 RON2 block 86%.
For Cc1ccc(OCCCCNC(C)c2ccccc2)c(C)c1 (stereo not given) the results were Marburg entry inh 11µM*, CHX counter -5, AMA1 RON2 block -11% and Lassa entry inh inconclusive.
For Cc1c(S(=O)(=O)Nc2cccc3ccccc23)c(=O)n(C)c(=O)n1C the results were Marburg entry inh 2%, AMA1 RON2 block 14% and Lassa entry inh 4%.
O=C(O)c1ccc2c3n(nc2c1)-c1ccc(Cl)cc1CO3 was read as CHX counter 42*, AMA1 RON2 block 43% and Shiga toxin inh 54*.
`O=C(CSc1nccn1Cc1ccccc1)Nc1ccc2c(c1)OCCO2` gave Lassa entry inh 2%[46.1 µM].
For Cc1ccnc(NC(=O)CSc2ccccn2)c1 the results were Marburg entry inh -5%, CHX counter 29*, AMA1 RON2 block 17% and Shiga toxin inh 42.
CCn1c(SCC(=O)c2cccs2)nnc1-c1ccco1 was read as Marburg entry inh 8%, CHX counter 39*, AMA1 RON2 block 14%, Shiga toxin inh 87* and Lassa entry inh inconclusive.
Screening Fc1ccc(N/N=C/c2ccc(N3CCOCC3)cc2)c(F)c1 returned Marburg entry inh inconclusive, CHX counter 34*, AMA1 RON2 block -16%, Shiga toxin inh 75* and Lassa entry inh inconclusive.
`O=C(NC(=S)NCc1ccccc1)c1ccc2c(c1)OCO2` gave Marburg entry inh -1%, CHX counter 19*, AMA1 RON2 block 23%, Shiga toxin inh -52 and Lassa entry inh 3%.
For CCCN1C(=O)C(NC(=O)c2ccccc2OC)(C(F)(F)F)C(C(=O)OC)=C1C (stereo not given) the results were Marburg entry inh inconclusive and Lassa entry inh -7%[46.1 µM].
`Cc1ccc2c(CN3CCCCC3)cc(=O)oc2c1` gave Marburg entry inh 15%[46.1 µM], CHX counter 21*, AMA1 RON2 block -2%, Shiga toxin inh 28* and Lassa entry inh -1%[46.1 µM].
`CCc1nn(CC(=O)NCCc2ccc(Cl)cc2)c(=O)c2cccn12` gave CHX counter 15, AMA1 RON2 block 0% and Shiga toxin inh 17.
Screening COc1ccc(COC(=O)NN=C2C[C@@H](O)[C@@H](O)[C@@H]3[C@H]4C(=O)N(c5ccc(F)cc5F)C(=O)[C@@H]4CC[C@H]23)cc1 returned Marburg entry inh inconclusive and Lassa entry inh 2.8µM*.
O=C(Nc1cnc2ccccc2c1)c1cccnc1 was read as CHX counter 23*, AMA1 RON2 block 15% and Shiga toxin inh 64.
`O=C(Nc1cc(C(F)(F)F)cc(C(F)(F)F)c1)O[C@@H]1c2ccccc2[C@@H]2Cc3csc[n+]3[C@H]12` gave AMA1 RON2 block 56%.
`O=C(COC(=O)/C=C/c1ccc([N+](=O)[O-])cc1)NCc1cccs1` gave AMA1 RON2 block -12%.
`COc1ccccc1C(=O)NC(=O)CSc1nnc(C)s1` gave Marburg entry inh -1%[46.1 µM], CHX counter -1, AMA1 RON2 block -3%, Shiga toxin inh 16 and Lassa entry inh 27%[46.1 µM].
Screening CCOc1cc2sc(N3CCC(C(=O)Nc4cc(C)cc(C)c4)CC3)nc2cc1Br returned Marburg entry inh 6%[46.1 µM].
For CCOc1nc(C)ccc1-c1noc(CC)n1 the results were Marburg entry inh 20%, CHX counter -3, AMA1 RON2 block 14%, Shiga toxin inh -2 and Lassa entry inh 0%.
O=C(NCc1nnc(SCc2ccc(C(F)(F)F)cc2)n1-c1ccccc1)C12CC3CC(CC(C3)C1)C2 was read as Marburg entry inh 11µM*, CHX counter 0, AMA1 RON2 block 5%, Shiga toxin inh -6 and Lassa entry inh inconclusive.
CSc1ccccc1NC(=O)C1CC(c2c(F)cccc2Cl)=NO1 (stereo not given) was read as CHX counter 30*, AMA1 RON2 block -7% and Shiga toxin inh 42*.
Screening CC(Oc1ccc(Br)cc1)C(=O)NNC(=O)CCN1CCN(c2ccccc2)CC1 (stereo not given) returned Marburg entry inh 11%, AMA1 RON2 block 48% and Lassa entry inh 10%.
